Data taken from PubChem BioAssay (EPA / NIEHS).
Calls of active or inactive are those of the source. The calls were made as follows: active = hit-call score of the fitted dose curve at least 0.9, where 1 is the maximum; inactive = score below 0.9.

Key:
[1] = TAMU_PeakParms_SingleDonor1434_Chronotropy: Texas A&M University (TAMU) 1.5-hr Human Induced Pluripotent Stem Cell (iPSC)-derived Cardiomyocytes Calcium (Ca+2) Flux Assay for Cardiotoxicity: Chronotropy (changes in peak frequency) (AID 2284217); details: actives raise or lower the signal
Procedure, shortened: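 iPSC-derived cardiomyocytes (single donor 1434) dosed at 0.2, 1, 10 and 100 uM in 0.5% DMSO for 1.5 h at 37C; Ca2+ dye fluorescence gave average beat frequency. Zero-beat points removed; bidirectional fit versus DMSO, POD as EC05.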

[2] = IUF_NPC1_viability_72hr: Viability Assessment at 72 hours in the Leibniz Research Institute for Environmental Medicine (IUF) Neural Progenitor Cell Proliferation Assay (NPC1) (AID 2284209)
Procedure, shortened: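 hNPC spheres, 1/well, EGF+FGF medium, 37C/5% CO2; dosed day 0, 72 h, no re-dosing. Resazurin reduction (alamar blue) fluorescence; DMSO = negative control/baseline; growth-factor-free wells as positive control.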

[3] = CCTE_Mundy_HCI_Cortical_Synap_Neur_Matur_NeuriteSpotCountPerNeuriteLength: CCTE's Synaptogenesis and Neurite Maturation Assay in rat cortical cells for Neurite Spot Count per Neurite Length, Mundy Lab (AID 2284210)
Procedure, shortened: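 Rat primary cortical cultures, AraC added at DIV 5 to suppress glia; chemical exposure from DIV 7 to DIV 12. Fixed cells stained for MAP2 and synaptophysin plus Hoechst; synaptophysin puncta per neurite length quantified by high-content imaging, relative to DMSO.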

[4] = CCTE_Mundy_HCI_Cortical_Synap_Neur_Matur_BPCount: CCTE's Synaptogenesis and Neurite Maturation Assay in rat cortical cells for Branch Point Count, Mundy Lab (AID 2284211)
Procedure: CCTE_Mundy_HCI_Cortical_Synap&Neurite_Matur is a multiplexed, cell-based-readout assay that uses rat primary cortical cells with measurements taken at 288.33 hours after chemical dosing in a microplate: 96-well plate.CCTE_Mundy_HCI_Cortical_Synap_Neur_Matur_BPCount is one of eight components of the CCTE_Mundy_HCI_Cortical_Synap&Neurite_Matur assay. It measures synaptogenesis and neurite maturation related to number of branch points using High Content Imaging of fluorescently labelled markers.[…] Using a type of morphology reporter, loss -of-signal activity can be used to understand developmental effects.
Cells are plated onto 96 well plates and allowed 2 hr for attachment to the substrate. At days in vitro (DIV) 5, Cytosine Arabinoside (AraC) is added to arrest glial cell growth. Chemicals are dosed and a media change is performed at DIV 7 of differentiation and is continued through DIV 12 when the experiment is terminated. Cells are fixed with […] and Hoechst Dye. Cells are stained using Millipore Mouse anti-MAP2MAB3418 (1:800) and Millipore Rabbit anti-Synaptophysinsc-1750 (1:250) primary antibodies and Alexa Fluor-488 goat anti-mouse and AlexaFluor-546 goat anti-rabbit secondary antibodies to label neuronal cell nuclei, synapses and neurites. A Cellomics ArrayScan VTi HCS Reader is used for automated image acquisition and analysis of neurite outgrowth.

[5] = CCTE_Mundy_HCI_Cortical_NOG_NeuriteCount: CCTE's Neurite Outgrowth Assay in rat cortical cells for Neurite Count, Mundy Lab (AID 2284212);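 also: cells fixed about two days after chemical exposure began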
Procedure, shortened: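 Neurite number per cell from high-content imaging of betaIII-tubulin immunostaining, with Hoechst nuclear counterstain.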

[6] = CCTE_Mundy_HCI_Cortical_NOG_NeuriteLength: CCTE's Neurite Outgrowth Assay in rat cortical cells for Neurite Length, Mundy Lab (AID 2284213)
Procedure, shortened: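 Neurite length was read by high-content imaging of βIII-tubulin-labelled neurites in rat primary cortical cultures. Activity was fitted relative to DMSO.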

[7] = CCTE_Mundy_HCI_Cortical_Synap_Neur_Matur_NeuriteLength: CCTE's Synaptogenesis and Neurite Maturation Assay in rat cortical cells for Neurite Length, Mundy Lab (AID 2284214)
Procedure, shortened: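 Rat cortical neurons, AraC at DIV 5; compound + media change DIV 7, end DIV 12 (288.33 h). Fix, MAP2/synaptophysin/Hoechst immunostain, automated HCI of neurite length vs DMSO.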

[8] = CCTE_Mundy_HCI_Cortical_Synap_Neur_Matur_NeuriteSpotCountPerNeuron: CCTE's Synaptogenesis and Neurite Maturation Assay in rat cortical cells for Neurite Spot Count per Neuron Count, Mundy Lab (AID 2284215)
Procedure, shortened: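 High-content imaging counts synaptophysin puncta along MAP2-labelled neurites per neuron after chemical exposure of rat cortical cells from DIV 7 to termination at DIV 12 (AraC added DIV 5). Loss of signal relative to DMSO.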

[9] = CCTE_Mundy_HCI_Cortical_Synap_Neur_Matur_SynapseCount: CCTE's Synaptogenesis and Neurite Maturation Assay in rat cortical cells for Synapse Count, Mundy Lab (AID 2284218)
Procedure, shortened: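 Primary rat cortical culture; AraC DIV 5 to arrest glia; compound + media change DIV 7; terminated DIV 12. PFA/Hoechst fix, anti-MAP2 + anti-synaptophysin immunostain; HCI synapse count/neuron; DMSO = baseline.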

[10] = CCTE_Mundy_HCI_Cortical_Synap_Neur_Matur_NeuriteCount: CCTE's Synaptogenesis and Neurite Maturation Assay in rat cortical cells for Neurite Count, Mundy Lab (AID 2284222);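 also: exposure from day 7 to day 12 in vitro with readout at day 12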
Procedure, shortened: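 Rat primary cortical cells; AraC added at DIV 5, chemicals dosed with media change at DIV 7 through DIV 12. MAP2/synaptophysin/Hoechst immunostaining, high-content imaging of neurite number; fitted relative to DMSO.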

Measured: AC50

c1ccc2c(c1)c1cccc3ccc4cccc2c4c31
active: [1] 9.92 µM

N#Cc1ccc(CC(=NNC(=O)Nc2ccc(OC(F)(F)F)cc2)c2cccc(C(F)(F)F)c2)cc1
not listed: [1]
inactive: all other assays above

CN(C)C(=N)N=C(N)N
active: [4] 18.1 µM | [7] 18.1 µM
not listed: [1]
inactive: all other assays above
